This note sets out measurements from PubChem BioAssay (NCATS).

Records with an inconclusive call do not appear. A call without a number means that no potency is given here. Active and inactive are the calls of the source. Calls follow the shape of the dose curve; as a rule, active = well fitted curve in the direction sought with a large enough effect in the signal ratio, with a control signal flat (not every such curve was filed as active); inconclusive = small, poorly fitted or top-dose-only effect, or effect the other way, or a change in a side signal; inactive = no such curve, though single readings can be large or run the other way; the % refers to the signal ratio.

In the assay the target is Tyrosine-protein phosphatase non-receptor type substrate 1 (Homo sapiens) + Leukocyte surface antigen CD47 (Homo sapiens) (UniProt P78324+Q08722). As to the kind of experiment: CD47-SIRPalpha protein protein interaction - LANCE assay qHTS validation (AID 1347057). As to conditions: Recombinant CD47-His / biotin-SIRPalpha, TR-FRET ratio; series mostly up to 38.3 µM. An excerpt: SIRPalpha is a myeloid cell expressed immunomodulatory receptor that binds the tumor expressed immune checkpoint CD47. Therapeutic disruption of this interaction leads to immune-mediated tumor rejection. This assay was used to quantitate CD47-SIRPalpha binding biochemically and evaluate chemical libraries for novel CD47-SIRPalpha inhibitors. To recapitulate the biological interaction of CD47 and SIRPalpha, we designed expression constructs to produce their recombinant, soluble, extracellular interaction domains. CD47 was produced with an N-terminal 6His tag. SIRPalpha was produced with an N-terminal Avi-Tag for site-specific biotin incorporation. The CD47-SIRPalpha interaction was measured by TR-FRET using affinity tag linked reagents (anti-6His-Eu donor and streptavidin-APC acceptor). SIRPalpha without biotin incorporation was used as a positive control inhibitor.
Sequence of Tyrosine-protein phosphatase non-receptor type substrate 1 (Homo sapiens) + Leukocyte surface antigen CD47 (Homo sapiens) (P78324 whole entry, looked up, the tested form may be a part): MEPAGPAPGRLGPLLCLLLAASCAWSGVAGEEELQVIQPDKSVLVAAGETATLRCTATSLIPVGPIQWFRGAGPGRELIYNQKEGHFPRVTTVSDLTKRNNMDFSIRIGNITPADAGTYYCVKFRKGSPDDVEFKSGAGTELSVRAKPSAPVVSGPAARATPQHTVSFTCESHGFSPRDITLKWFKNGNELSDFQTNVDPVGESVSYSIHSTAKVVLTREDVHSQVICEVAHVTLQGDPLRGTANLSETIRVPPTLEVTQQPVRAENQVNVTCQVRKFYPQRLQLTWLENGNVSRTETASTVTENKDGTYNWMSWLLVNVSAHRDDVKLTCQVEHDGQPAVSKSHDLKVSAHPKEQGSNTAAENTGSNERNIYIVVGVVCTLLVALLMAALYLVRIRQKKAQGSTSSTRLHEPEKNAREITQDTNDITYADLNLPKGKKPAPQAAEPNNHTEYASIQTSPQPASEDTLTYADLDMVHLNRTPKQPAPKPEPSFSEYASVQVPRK
Sequence of Tyrosine-protein phosphatase non-receptor type substrate 1 (Homo sapiens) + Leukocyte surface antigen CD47 (Homo sapiens) (Q08722 whole entry, looked up, the tested form may be a part): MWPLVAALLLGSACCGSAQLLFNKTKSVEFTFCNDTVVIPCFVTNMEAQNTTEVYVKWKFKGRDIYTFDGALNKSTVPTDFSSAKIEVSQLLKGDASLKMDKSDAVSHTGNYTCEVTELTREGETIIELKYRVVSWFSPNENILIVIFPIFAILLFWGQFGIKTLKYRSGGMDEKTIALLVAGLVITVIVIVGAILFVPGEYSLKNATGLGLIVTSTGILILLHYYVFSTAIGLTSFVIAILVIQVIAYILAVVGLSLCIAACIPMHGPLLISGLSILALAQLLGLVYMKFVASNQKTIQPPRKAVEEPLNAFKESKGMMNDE
PROTOCOL TABLE (as described by Miller, T. et al. 2019)
SEQUENCE No. (e.g., 1, 2, 3, etc.); […] (e.g., Cells, Incubation, Reagent, etc.); VALUE and DESCRIPTION.
1a. Reagent. 3 uL CD47-His (12.5 nM) and Anti-His Eu Donor reagent (3 nM) added to respective wells in Assay buffer; white/solid bottom high base, med bind 1536-well plates (Greiner 789075)
1b. Reagent. 2 uL Assay buffer negative control for background fluorescence
2. Reagent. 23 nL library compounds (7-pt, 1:4 intraplate titration series) or DMSO control transferred by Pin Tool
3. Centrifuge. Centrifuge plate for 30 s at 1000 RPM
4. Incubation.#Incubate reagents at room temperature for 30 min, protected from light
5. Reagent. 2 uL SIRPalpha-biotin (100 nM) in Assay buffer
6. Incubation.#Incubate reagents at room temperature for 30 min, protected from light
7. Reagent. 1 uL SAV-APC (26 nM) acceptor reagent added to respective wells
8. Centrifuge. Centrifuge plate for 30 s at 1000 RPM
9. Incubation. Incubate reagents at room temperature for 30 min, protected from light
10. Detector. Measure Top TR-FRET on EnVision (Eu/APC filter set); calculate ratio Ch1/Ch2
1. Assay buffer composition.#Phosphate buffered saline (PBS; 10 mM Phosphate, 137 mM NaCl, and 2.7 mM KCl; pH 7.4), 0.05% IGEPAL CA-630
2. 23nL of […] library compounds (7 plates) or DMSO vehicle control transferred to 9 Greiner white/solid bottom high base, TC plates in 7 interplate 1:5 titrations (see Yasgar, A. et al. 2008) with Pintool. Two of the 9 plates are DMSO-only in compound field at beginning and end of compound library-treated plates.
10. Detector settings#Mirror = LANCE/DELFIA Dual Enh; Ex. Filter = UV2[TRF] 320; Em. Filter = APC 665; 2nd Em. Filter = Europium 615; Measurement h = 6.5; Ex. light (%) = 100; Delay = 60 us; Window t = 100 us; No. Seq. windows = 1; Time between flashes = 2000us; No. of flashes = 100; No. of flashes for 2nd detector = 100; Calculation: "Ratio Ch1/Ch2"
As to `N[C@H](C(=O)O)[C@H]1C[C@@H]1C(=O)O`, the Potency result is “inactive”.
The result for `COc1ccc(-c2ccc(N)[n+](CCCC(=O)O)n2)cc1` reads “inactive”.
The result for `Cc1ccccc1/C=C/C1=NCCN1` reads “inactive”.
For the compound `C=CCN1CCc2cc(O)c(O)cc2C(c2ccccc2)C1` (stereo not given), the Potency entry was “inactive”.
The result for `CCCn1c(=O)c2c(ncn2C)n(CCC)c1=O` reads “inactive”.
For `C#CCn1c(=O)c2c(ncn2C)n(C)c1=O`, the Potency result is “inactive”.
The result for `NC(=O)c1cc[n+](CC2=C(C(=O)O)N3C(=O)[C@@H](NC(=O)[C@@H](c4ccccc4)S(=O)(=O)[O-])[C@H]3SC2)cc1` reads “inactive”.
As for `O=C(O)C1=CCCN(CCON=C(c2ccccc2)c2ccccc2)C1`, the Potency result is “inactive”.
Consider `Cn1cc(C(=O)OCC2CCN(CCNS(C)(=O)=O)CC2)c2ccccc21`, for which the Potency result was “inactive”.
As for `CCN1C(=O)C=CC1=O`, the Potency entry was “inactive”.
For `NCCCCN`, the Potency result was “inactive”.
Consider `COc1cc(CNC(=O)CCCCCCC(C)C)ccc1O`, for which the Potency result was “inactive”.
On to `CCCCCCCCCC(=O)NC(CN1CCOCC1)[C@H](O)c1ccccc1` (stereo not given in full), for which the Potency result was “inactive”.
Turning to `O=C(O)C1=CCNCC1`, the Potency entry was “inactive”.
On to `CC(=O)C(C)=O`, for which the Potency result was “inactive”.
The result for `N=S(=O)(O)Cc1noc2ccccc12` reads “inactive”; that for `Cc1cc2c(cc1Cl)N(C(=O)Nc1ccnc3ccccc13)CC2`, “inactive”.
Turning to `COc1cc(/C=C(\C#N)C(=O)c2ccc(O)c(O)c2)cc(I)c1O`, the Potency entry was “inactive”.
`COc1cc(CC(=O)O)ccc1O`: the Potency result was “inactive”.
Turning to `O=C1Cc2c([nH]c3ccc(Br)cc23)-c2ccccc2N1`, the Potency result was “inactive”.
In the case of `N=C(N)c1ccc(OCCCCCOc2ccc(C(=N)N)cc2)cc1` (tested in a mixture with another compound), the Potency result was “inactive”.
The value for `S=C(S)N1CCCC1` was “inactive”; that for `CC(=O)NCCc1c[nH]c2ccc(O)cc12` was “inactive”.
For the compound `CCCN(CCc1ccccc1)C1CCc2c(O)cccc2C1` (stereo not given), the Potency entry is “inactive”.
Turning to `O=C(O)CCC/C=C\C[C@@H]1[C@@H](/C=C/[C@H](O)C2Cc3ccccc3C2)[C@@H](F)C[C@@H]1O`, the Potency result is “inactive”.
Take `NC(N)=[N+]1CCc2ccccc2C1`: the Potency entry was “inactive”.
As to `CNc1cc(NS(=O)(=O)c2ccc(N)cc2)nc(NC)n1`, the Potency result is “inactive”.
The value for `COc1cc(N)c(Cl)cc1C(=O)OCCN1CCCCC1` was “inactive”.
`COC(=O)[C@H](NC(=O)c1cc(-c2ccccc2)nc2ccccc12)c1ccccc1`: the Potency entry was “inactive”.
As for `CCCCCCN(CCCCCC)C(=O)Cc1c(-c2ccc(F)cc2)[nH]c2ccccc12`, the Potency entry was “inactive”.
Take `COCc1nc2c([nH]1)c(=O)n(C)c(=O)n2CC(C)C`: the Potency entry was “inactive”.
With `CNc1ncnc2c1ncn2[C@H]1C[C@H](OP(=O)(O)O)[C@@H](COP(=O)(O)O)O1`, the Potency result is “inactive”.
In the case of `O=C1OC(=O)C2C3CCC(O3)C12` (stereo not given), the Potency entry was “inactive”.
For the compound `O=C1C2C=CC=CC2=NC(=S)N1CCN1CCC(=C(c2ccc(F)cc2)c2ccc(F)cc2)CC1` (stereo not given), the Potency result is “inactive”.
For `CCCCCC(O)CCCC(=O)O` (stereo not given), the Potency entry is “inactive”.
The result for `CCCn1c(=O)c(C)cn2nc(N)nc12` reads “inactive”; that for `O=[N+]([O-])c1cccc2c(Br)[nH]nc12`, “inactive”; that for `CC(=O)SC1CC2=CC(=O)CC[C@]2(C)C2CC[C@@]3(C)C(CC[C@@]34CCC(=O)O4)C12` (stereo not given in full), “inactive”.
For the compound `N[C@@H](Cc1ccc(F)cc1)C(=O)O`, the Potency entry is “inactive”.
As for `O=c1[nH]c(=O)c2nc3ccccc3nc2[nH]1`, the Potency entry is “inactive”.
